Calls of active or inactive are those of the source.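 Rule for the calls, unless noted: active = inhibition of the reporter signal at or above 50%; inactive = inhibition below 50%.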

The source of these data is PubChem BioAssay.

Assay [1] in a line: inhibitors of TNFa-induced NFkB p65 translocation, primary screen, imaging, HUVEC, MLSMR starter and 10KST1 sets (AID 438;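 active = inhibition above 20% together with a positive visual image hit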;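 note: compound added about 3h40 before a 20 min TNFalpha stimulation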;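 for inhibition: signal is the nuclear over cytoplasmic p65 intensity ratio per well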). Particulars: HUVEC TNFa-induced p65 nuclear translocation; cell count: measured here: nuclei count (cytotoxicity indicator), at 2.08 µM; inhibition: at 2 µM, stronger effect = higher value, 0% TNFa-plus-vehicle, 100% no-TNFa wells.
Assay [2] in a line: inhibitors of mutant huntingtin aggregation, primary screen, imaging, exon1htt(103Q)mCFP cells, high-content imaging (AID 483;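 active = visual image review flags a hit and inhibition of aggregation exceeds 20%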;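 note: compound exposure lasted 3 days before fixation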;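 for nuclei count: percent of the per-plate median nuclei count of sample wells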). To be noted: exon1htt(103Q)mCFP cell line, aggregate imaging, at 2 µM; inhibition of aggregation: stronger effect = higher value; nuclei count: measured here: cell count, toxicity.
The nature of assay [3]: inhibitors of E-selectin induction by TNFa, primary screen, imaging, HUVEC, immunofluorescence, MLSMR starter and 10KST1 sets (AID 487;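 active = visually confirmed hit in the image check and inhibition above 20%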;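 for inhibition: signal is fraction of cell area covered by stained E-selectin grains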;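 for nuclei count: 100% = median nuclei count of all wells on the same plate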). Particulars: HUVEC TNFalpha-induced E-selectin immunofluorescence imaging, at 2 µM; inhibition: stronger effect = higher value; nuclei count: measured here: cell number, toxicity.
Assay [4] addresses Voltage-gated potassium channel subunit beta-2 (Rattus norvegicus) (UniProt P62483). As to the kind of experiment: KvBeta enzyme negative modulators, primary screen, biochemical, NADPH fluorescence (AID 622;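 active = fluorescence slope higher than the sample average by over 3 SD, cut at about -0.22 in these data, passing the limit was not always enough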;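 note: slope of raw intensity against log time taken from 70 to 1610 s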). To be noted: recombinant KvBeta, 4-cyanobenzaldehyde reduction, at 10 µM, stronger effect = higher value.
The target is the same in assay [5]. As to the kind of experiment: KvBeta positive modulators, primary screen, biochemical, NADPH fluorescence (AID 623;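 active = NADPH fluorescence slope more negative than the mean of all samples by about 3 SD, 99.7% confidence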;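 note: fluorescence intensity change per second fitted from 20 to 320 s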). Particulars: Recombinant KvBeta, NADPH fluorescence decrease slope, 10 min; at 10 µM; stronger effect = lower value.
Assay [6] deals with Alpha-2C adrenergic receptor (Homo sapiens) (UniProt P18825). As to the kind of experiment: modulators of alpha2C/GIRK thallium flux, primary screen, cell-based, HEK293 alpha2C/GIRK1/2 (AID 624;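 active = fluorescence slope after compound addition differing from the mean of all screened samples at 99.7% confidence, in either direction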;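 note: slope of fluorescence ratio to pre-addition baseline per second over 15 to 24 s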). Particulars: thallium flux BTC fluorescence, at 10 µM, actives lie on both sides.
Chain of Alpha-2C adrenergic receptor (Homo sapiens) (P18825 whole entry, looked up): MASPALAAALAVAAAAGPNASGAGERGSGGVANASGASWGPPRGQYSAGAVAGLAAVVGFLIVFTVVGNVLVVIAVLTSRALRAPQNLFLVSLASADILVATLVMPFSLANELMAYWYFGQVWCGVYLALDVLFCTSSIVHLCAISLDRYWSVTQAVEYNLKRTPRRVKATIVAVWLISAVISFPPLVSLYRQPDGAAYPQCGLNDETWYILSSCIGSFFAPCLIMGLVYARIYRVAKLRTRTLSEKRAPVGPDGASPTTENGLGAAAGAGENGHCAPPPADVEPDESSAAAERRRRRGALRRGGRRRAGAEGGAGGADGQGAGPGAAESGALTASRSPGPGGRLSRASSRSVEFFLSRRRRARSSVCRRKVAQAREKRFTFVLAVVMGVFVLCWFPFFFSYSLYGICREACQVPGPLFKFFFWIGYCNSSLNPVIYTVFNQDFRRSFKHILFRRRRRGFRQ
The nature of assay [7]: inhibitors of Sendai virus-induced IRF3 signaling, primary screen, TLR/RLR signaling modifier project, cell-based, Sendai virus stimulus, luciferase, 10K MLSCN set (AID 602276;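 active = inhibition at or above 50% at 10 µM; inactive = inhibition below 50%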;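 note: firefly luciferase from ISG56 promoter only with Renilla not read in this screen; 0% = Sendai virus plus DMSO and 100% = medium plus DMSO without virus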). To be noted: HEK293 RL24 IRF3 luciferase reporter, at 10 µM, stronger effect = higher value. On the technique in general: A reporter such as luciferase makes a cellular process visible.
A short description of assay [8]: inhibitors of poly I:C-induced TLR3 signaling, primary screen, cell-based, poly I:C stimulus, luciferase, 10K MLSCN set (AID 602277). Particulars: HEK293-TLR3 RL24 IRF3 luciferase reporter, at 10 µM, stronger effect = higher value.

Chain of Voltage-gated potassium channel subunit beta-2 (Rattus norvegicus) (P62483 whole entry, looked up): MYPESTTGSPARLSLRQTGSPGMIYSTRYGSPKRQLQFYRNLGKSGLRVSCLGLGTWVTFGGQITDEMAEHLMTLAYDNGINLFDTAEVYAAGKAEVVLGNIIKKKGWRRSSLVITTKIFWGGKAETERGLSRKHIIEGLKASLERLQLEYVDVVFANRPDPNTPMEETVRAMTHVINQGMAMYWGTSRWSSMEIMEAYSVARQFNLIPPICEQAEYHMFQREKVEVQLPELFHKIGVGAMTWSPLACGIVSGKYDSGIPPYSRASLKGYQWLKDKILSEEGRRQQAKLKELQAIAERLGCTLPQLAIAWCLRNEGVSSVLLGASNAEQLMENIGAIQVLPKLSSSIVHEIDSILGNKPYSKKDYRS

A word on the inhibition: it is the relative decrease from the control value, in per cent. Consider `Cc1ccc(S(=O)(=O)NCCOC(=O)Nc2sc(=S)n(C)c2C)cc1`, for which, in assay [1], the cell count is 466. Further, the inhibition is 1.6% (inactive) in assay [1], 15% (inactive) in assay [3], -15% (inactive) in assay [7] and 15.5% (inactive) in assay [8]. For the same molecule, the inhibition of aggregation in assay [2] is -2.2% (inactive). For the same molecule, the nuclei count amounted to 103% in assay [2] and 108% in assay [3]. Further, in assay [4], the fluorescence slope was -0.5 (inactive). Also, the NADPH fluorescence slope in assay [5] is 3.3e-05 (inactive). Moreover, in assay [6], the slope is 0.00618 (inactive).

On to `Cc1cc(C)nc(N(C#N)CC(=O)N2CCC(C(N)=O)CC2)n1`, for which the cell count in assay [1] is 553. The inhibition was -16.4% (inactive) in assay [1], 21.6% (inactive) in assay [3], 14.2% (inactive) in assay [7] and 13.3% (inactive) in assay [8]. Also, the inhibition of aggregation in assay [2] is 12.3% (inactive). Besides, the nuclei count in assay [2] was found to be 98.2%; in assay [3], 98.4%. Besides, the fluorescence slope in assay [4] is -0.489 (inactive). Moreover, in assay [5], the NADPH fluorescence slope is 1.8e-05 (inactive). Also, the slope in assay [6] was 0.00455 (inactive).

As to `Cc1ccc(C(C(=O)NC2CCCCC2)N2CCOCC2)cc1` (stereo not given), in assay [1], the cell count turned out to be 674. The inhibition is -5.2% (inactive) in assay [1], -41.7% (inactive) in assay [3], -0.432% (inactive) in assay [7] and 15.1% (inactive) in assay [8]. In addition, the inhibition of aggregation in assay [2] is -13% (inactive). The nuclei count came out at 114% in assay [2] and 125% in assay [3]. Also, the fluorescence slope in assay [4] is -0.468 (inactive). The NADPH fluorescence slope in assay [5] was -0.000297 (inactive). The slope in assay [6] is 0.00526 (inactive).

`Nc1nc2n(n1)C(c1c(F)cccc1Cl)CC(c1ccc(F)cc1)N2` (stereo not given): in assay [1], the cell count stood at 868. Moreover, the inhibition in assay [1] is 3.5% (inactive); in assay [3], -37% (inactive); in assay [7], -2.35% (inactive); in assay [8], 25.6% (inactive). Besides, the inhibition of aggregation in assay [2] was -46.8% (inactive). The results for the nuclei count in assay [2] and in assay [3] were 117% and 110%, respectively. The fluorescence slope in assay [4] was -0.455 (inactive). For the same molecule, the NADPH fluorescence slope in assay [5] was -1.9e-05 (inactive). In addition, the slope in assay [6] is 0.0048 (inactive).

Consider `CC(=O)c1cn(CC(=O)NCc2ccc3c(c2)OCO3)c2ccccc12`, for which the cell count in assay [1] turned out to be 326. In addition, the inhibition is -2.1% (inactive) in assay [1], -24.5% (inactive) in assay [3], 11.9% (inactive) in assay [7] and 9.83% (inactive) in assay [8]. Besides, the inhibition of aggregation in assay [2] is -11.9% (inactive). Moreover, the values for the nuclei count in assay [2] and in assay [3] were 108% and 107%, respectively. Besides, in assay [4], the fluorescence slope is -0.534 (inactive). Besides, the NADPH fluorescence slope in assay [5] is -9.1e-05 (inactive). For the same molecule, the slope in assay [6] is 0.00566 (inactive).

In the case of `Cc1ccc2c(c1C)NC(=O)C2(O)CC(=O)c1ccc2c(c1)OCO2` (stereo not given), in assay [1], the cell count was found to be 788. The inhibition is 0.6% (inactive) in assay [1], -44% (inactive) in assay [3], 11.2% (inactive) in assay [7] and 25.3% (inactive) in assay [8]. The inhibition of aggregation in assay [2] was 34.5% (inactive). Besides, the nuclei count in assay [2] amounted to 96.2%; in assay [3] it was 110%. In addition, in assay [4], the fluorescence slope is -0.472 (inactive). Also, the NADPH fluorescence slope in assay [5] was -5.3e-05 (inactive). In addition, the slope in assay [6] is 0.00591 (inactive).

In the case of `CC1CCN(S(=O)(=O)c2ccc3[nH]cc(C(=O)NCCN4CCOCC4)c(=O)c3c2)CC1`, in assay [1], the cell count is 697. The inhibition in assay [1] is -3% (inactive); in assay [3] it was -101% (inactive); in assay [7], 8.86% (inactive); in assay [8], 17.9% (inactive). Moreover, the inhibition of aggregation in assay [2] is -11.2% (inactive). Also, the nuclei count in assay [2] amounted to 104%; in assay [3] it was 106%. The fluorescence slope in assay [4] is -0.519 (inactive). Further, the NADPH fluorescence slope in assay [5] is -3.8e-05 (inactive). The slope in assay [6] is 0.00576 (inactive).

Turning to `C/C(Nc1cccc(F)c1)=C(/C#N)C(N)=O`, the cell count in assay [1] stood at 640. The inhibition is 3.4% (inactive) in assay [1], 48.6% (inactive) in assay [3], -10.6% (inactive) in assay [7] and -10.3% (inactive) in assay [8]. Also, the inhibition of aggregation in assay [2] is 1.6% (inactive). Further, the nuclei count in assay [2] worked out at 104%; in assay [3] it was 106%. In assay [4], the fluorescence slope was -0.361 (inactive). The NADPH fluorescence slope in assay [5] is -3.8e-05 (inactive). Further, the slope in assay [6] is 0.00545 (inactive).

On to `COc1cc(C(c2sc3nc(C)nn3c2O)N2CC(C)CC(C)C2)cc(OC)c1OC` (stereo not given), for which the cell count in assay [1] came out at 468. The inhibition in assay [1] is -3.4% (inactive); in assay [3] it was -18.2% (inactive); in assay [7] it was 9.58% (inactive); in assay [8], 18.7% (inactive). In addition, the inhibition of aggregation in assay [2] is -10.7% (inactive). Further, the nuclei count in assay [2] came to 114%; in assay [3], 109%. In addition, in assay [4], the fluorescence slope was -0.505 (inactive). The NADPH fluorescence slope in assay [5] is -0.00015 (inactive). Further, the slope in assay [6] is 0.00579 (inactive).

For the molecule `O=C(CN1C(=O)NC2(CCCCC2)C1=O)Nc1ccc(S(=O)(=O)N2CCOCC2)cc1`, the cell count in assay [1] came to 460. Moreover, the inhibition was 5.2% (inactive) in assay [1], 29.7% (inactive) in assay [3], 9.77% (inactive) in assay [7] and 34.3% (inactive) in assay [8]. Further, the inhibition of aggregation in assay [2] is -2.3% (inactive). In addition, the nuclei count in assay [2] is 93.7%; in assay [3], 96.2%. In addition, in assay [4], the fluorescence slope is -0.49 (inactive). Moreover, the NADPH fluorescence slope in assay [5] was -7.9e-06 (inactive). Further, the slope in assay [6] was 0.00589 (inactive).
